Laboratory results: PubChem BioAssay (Tox21)
Where “and” joins values, the source holds several entries; their conditions need not be identical. Equal entries are not always repeated. Inconclusive results are not listed. Calls of active or inactive are those of the source. Unless noted, calls come from the whole dose curve.

Assays:
[1] = qHTS assay to identify small molecule agonists of the sonic hedgehog signaling (Shh) pathway (AID 1259368); note: nearly all actives have a fitted effect of over 15% in size; note: potency is the fitted concentration of half-maximal effect
In short: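 NIH/3T3-derived 3T3Gli1-Luc cells with stably integrated Gli1-driven firefly luciferase, 2,000 cells/well, compounds added after 4 hr. Incubated 24 hr at 37C, 5% CO2; luminescence read after 30 min with luciferase reagent at room temperature.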

[2] = qHTS assay to identify small molecule antagonists of the sonic hedgehog signaling (Shh) pathway (AID 1259369); note: nearly all actives have a fitted effect of over 45% in size; note: potency is the fitted concentration of half-maximal effect
In short: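 NIH/3T3-derived Gli1-Luc reporter cells plated 4 h, dosed with compound, then stimulated with conditioned medium for 24 h at 37 C. Firefly luciferase luminescence read after 30 min with detection reagent at room temperature.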

[3] = qHTS assay to identify small molecule agonists of the androgen receptor (AR) signaling pathway in the presence of an antagonist - cell viability counter screen (AID 1259379; active = well fitted curve in the direction sought with a large enough effect in the repeat runs; an effect the other way counts as inactive or inconclusive; note: nearly all actives have a fitted effect of over 25% in size; note: potency is the fitted concentration of half-maximal effect)
In short: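 MDA-kb2 cells (MMTV-luciferase, AR/GR), 3,000/well, 5 h attachment, then 3.0 µM nilutamide (final) and compounds at 15 concentrations. Viability by CellTiter-Fluor fluorescence after 16 h at 37 °C, 0% CO2, in the reporter wells.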

[4] = qHTS assay to identify small molecule agonists of the estrogen receptor beta (ER-beta) signaling pathway - cell viability counter screen (AID 1259380; active = well fitted curve in the direction sought with a large enough effect in the repeat runs; an effect the other way counts as inactive or inconclusive; note: nearly all actives have a fitted effect of over 30% in size; note: potency is the fitted concentration of half-maximal effect)
In short: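 ER-beta-UAS-bla HEK293T cells in medium with 2% charcoal-stripped FBS, pre-incubated 6 hr, then treated 16 hr at 37C. Cytotoxicity read in the same wells by CellTiter-Glo luminescence after 30 min at room temperature.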

[5] = molecular target: Androgen receptor (Homo sapiens) (UniProt P10275); test: qHTS assay to identify small molecule agonists of the androgen receptor (AR) signaling pathway in the presence of an antagonist (AID 1259381); note: nearly all actives have a fitted effect of over 15% in size
Androgen receptor (Homo sapiens), sequence (P10275 whole entry, looked up): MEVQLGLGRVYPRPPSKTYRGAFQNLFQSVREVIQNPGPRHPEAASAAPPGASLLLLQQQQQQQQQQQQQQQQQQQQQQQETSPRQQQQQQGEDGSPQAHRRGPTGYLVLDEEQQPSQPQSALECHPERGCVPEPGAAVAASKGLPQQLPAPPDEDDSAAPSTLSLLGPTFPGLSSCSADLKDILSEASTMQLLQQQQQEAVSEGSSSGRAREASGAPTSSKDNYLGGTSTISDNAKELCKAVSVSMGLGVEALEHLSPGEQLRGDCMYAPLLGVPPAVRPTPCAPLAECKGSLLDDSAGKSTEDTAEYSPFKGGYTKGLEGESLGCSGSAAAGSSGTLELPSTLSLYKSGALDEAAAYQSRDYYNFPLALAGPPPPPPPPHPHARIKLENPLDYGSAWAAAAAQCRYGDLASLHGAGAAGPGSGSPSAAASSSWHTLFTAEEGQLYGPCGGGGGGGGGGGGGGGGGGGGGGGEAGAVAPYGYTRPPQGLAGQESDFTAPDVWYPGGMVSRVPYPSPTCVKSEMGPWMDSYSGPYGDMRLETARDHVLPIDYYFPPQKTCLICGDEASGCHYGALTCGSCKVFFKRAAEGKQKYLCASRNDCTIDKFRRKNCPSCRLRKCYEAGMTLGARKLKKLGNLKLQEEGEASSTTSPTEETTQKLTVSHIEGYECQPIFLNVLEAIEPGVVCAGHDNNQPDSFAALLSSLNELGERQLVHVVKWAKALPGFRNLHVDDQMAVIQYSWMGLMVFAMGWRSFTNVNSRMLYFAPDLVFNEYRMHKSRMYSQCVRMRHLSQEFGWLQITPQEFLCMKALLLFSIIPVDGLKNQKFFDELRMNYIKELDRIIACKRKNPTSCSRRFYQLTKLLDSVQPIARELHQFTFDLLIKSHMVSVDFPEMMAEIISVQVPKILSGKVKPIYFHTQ
In short: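 MDA-kb2 cells carrying MMTV-luciferase (AR/GR responsive), 3,000 cells/well, co-treated with 3.0 uM nilutamide final. Compounds at 15 concentrations, 16 hr at 37C without CO2. Luciferase luminescence read after 30 min with ONE-Glo.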

[6] = qHTS assay to identify small molecule antagonists of the estrogen receptor beta (ER-beta) signaling pathway - cell viability counter screen (AID 1259382; active = well fitted curve in the direction sought with a large enough effect in the repeat runs; an effect the other way counts as inactive or inconclusive; note: nearly all actives have a fitted effect of over 55% in size; note: potency is the fitted concentration of half-maximal effect)
In short: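 ER-beta-UAS-bla HEK293T cells in 2% charcoal-stripped FBS medium, treated with compound plus 1 nM 17-beta-estradiol for 16 h at 37C. Viability read by CellTiter-Glo luminescence after 30 min at room temperature in the same wells.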

[7] = molecular target: Estrogen receptor (Homo sapiens) (UniProt P03372); test: qHTS assay to identify small molecule agonists of the estrogen receptor alpha (ER-alpha) signaling pathway in the presence of an antagonist (AID 1259383); note: nearly all actives have a fitted effect of over 15% in size; note: potency is the fitted concentration of half-maximal effect; for activation: top concentration of the series differs between compounds
Estrogen receptor (Homo sapiens), sequence (P03372 whole entry, looked up): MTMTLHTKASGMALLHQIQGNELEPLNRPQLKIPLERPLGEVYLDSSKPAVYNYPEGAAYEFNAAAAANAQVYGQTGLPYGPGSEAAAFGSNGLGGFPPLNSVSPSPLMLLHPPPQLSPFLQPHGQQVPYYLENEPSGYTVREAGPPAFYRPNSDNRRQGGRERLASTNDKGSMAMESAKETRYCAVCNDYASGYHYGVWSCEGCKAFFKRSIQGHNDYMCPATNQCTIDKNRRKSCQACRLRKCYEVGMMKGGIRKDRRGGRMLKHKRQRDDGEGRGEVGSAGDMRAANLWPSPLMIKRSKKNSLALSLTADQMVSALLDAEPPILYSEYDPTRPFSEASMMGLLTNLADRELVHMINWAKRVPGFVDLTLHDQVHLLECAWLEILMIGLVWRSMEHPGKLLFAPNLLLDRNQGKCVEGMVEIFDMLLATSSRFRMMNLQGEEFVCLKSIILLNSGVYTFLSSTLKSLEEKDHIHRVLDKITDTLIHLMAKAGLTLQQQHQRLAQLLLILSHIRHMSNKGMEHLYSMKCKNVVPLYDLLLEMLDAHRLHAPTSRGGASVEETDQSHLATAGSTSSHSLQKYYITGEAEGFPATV
In short: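 VM7Luc4E2 cells express endogenous full-length ER-alpha with an ERE-luciferase reporter and were hormone-deprived for 5 days. Compounds at 15 concentrations were added with 10.0nM ICI-182,780 for 22hr at 37C. Luminescence was read with ONE-Glo.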

[8] = qHTS assay to identify small molecule agonists or antagonists of the thyroid stimulating hormone receptor (TSHR) signaling pathway - wild type cell line counter screen (AID 1259384)
In short: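 Counter screen in untransfected Hek293: compounds (15-point titration, triplicate) plus phosphodiesterase inhibitor Ro20-1724 added after 18 h plating; 30 min RT. Intracellular cAMP via competitive d2/cryptate immunoassay, 1 h incubation.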

[9] = molecular target: Estrogen receptor beta (Homo sapiens) (UniProt Q92731); test: qHTS assay to identify small molecule antagonists of the estrogen receptor beta (ER-beta) signaling pathway (AID 1259378; active = well fitted inhibition curve with a large enough effect in the signal ratio in the repeat runs, not every such curve was filed as active; the % refers to the signal ratio; note: potency is the fitted concentration of half-maximal effect)
Estrogen receptor beta (Homo sapiens), sequence (Q92731 whole entry, looked up): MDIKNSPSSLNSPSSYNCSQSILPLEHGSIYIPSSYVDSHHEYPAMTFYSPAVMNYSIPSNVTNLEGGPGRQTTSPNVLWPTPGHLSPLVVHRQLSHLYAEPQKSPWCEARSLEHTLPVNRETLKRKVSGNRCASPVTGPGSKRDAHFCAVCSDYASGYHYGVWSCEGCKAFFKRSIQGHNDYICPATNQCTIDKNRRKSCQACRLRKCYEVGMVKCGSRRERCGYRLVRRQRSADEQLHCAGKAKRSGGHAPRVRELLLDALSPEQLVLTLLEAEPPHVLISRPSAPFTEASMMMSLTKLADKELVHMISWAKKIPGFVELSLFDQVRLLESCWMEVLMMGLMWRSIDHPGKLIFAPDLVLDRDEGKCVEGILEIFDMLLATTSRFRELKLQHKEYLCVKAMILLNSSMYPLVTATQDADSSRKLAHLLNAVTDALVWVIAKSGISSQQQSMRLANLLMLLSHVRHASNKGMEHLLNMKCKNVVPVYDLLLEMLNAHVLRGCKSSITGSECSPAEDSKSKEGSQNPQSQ
In short: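 Antagonist mode: compounds added to beta-lactamase reporter HEK293T ER-beta-UAS cells stimulated with E2 (1nM final), 16 hr at 37C. LiveBLAzer B/G FRET substrate, 2 hours room temperature, fluorescence read-out.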

[10] = molecular target: Estrogen receptor beta (Homo sapiens) (UniProt Q92731); test: qHTS assay to identify small molecule agonists of the estrogen receptor beta (ER-beta) signaling pathway (AID 1259377; active = well fitted activation curve with a large enough effect in the signal ratio in the repeat runs, not every such curve was filed as active; the % refers to the signal ratio)
In short: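 Beta-lactamase reporter readout: fluorescence of LiveBLAzer B/G FRET substrate after 2 h at room temperature, following 16 h compound treatment of ER-beta-UAS-bla HEK293T cells at 37C in 2% charcoal-stripped FBS medium.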

Measured: Potency

O=C(C(Cl)(Cl)Cl)C(Cl)(Cl)Cl
not listed: [8] | [9] | [10]
inactive: all other assays above

CCOC(=O)C(Cl)C(C)=O (stereo unspecified)
not listed: [5] | [9] | [10]
inactive: all other assays above

COC(=O)c1cncn1C(C)c1ccccc1 (stereo unspecified)
inactive: [1] | [2] | [3] | [4] | [6] | [7]

O=Cc1ccc(Cl)cc1Cl
inactive: [1] | [2] | [9] | [3] | [4] | [6]

CCCCCCCCCCOC(=O)c1ccccc1C(=O)OCCCCCCCCCC
not listed: [9] | [10]
inactive: all other assays above

O=C(NC(=O)c1c(F)cccc1F)Nc1ccc(OC(F)(F)C(F)OC(F)(F)F)c(Cl)c1 (stereo unspecified)
not listed: [5] | [8] | [10]
inactive: all other assays above

c1cc2ccc3cccc4ccc(c1)c2c34
inactive: [1] | [2] | [3] | [5]
active: [4] 32.1 µM | [7] 64.1 µM

IC(I)=C(I)I
inactive: [1] | [5] | [7] | [8]
active: [2] 2.73 µM | [3] 27.3 µM | [4] 21.7 µM | [6] 21.7 µM

O=S1OC[C@@H]2[C@H](CO1)[C@]1(Cl)C(Cl)=C(Cl)[C@@]2(Cl)C1(Cl)Cl (stereo partly specified)
not listed: [9] | [10]
inactive: all other assays above

O=NN1CCCCCC1
not listed: [9] | [10]
inactive: all other assays above

Cc1ccccc1C(=O)Nc1cccc(OC(C)C)c1
active: [2] 17.2 µM | [4] 19.3 µM
not listed: [6] | [10]
inactive: all other assays above

O=S1(=O)OC(c2cc(Br)c(O)c(Br)c2)(c2cc(Br)c(O)c(Br)c2)c2ccccc21
active: [2] 7.05 µM | [3] 25 µM | [4] 31.5 µM
inactive: [1] | [5] | [7]

CCCCNP(N)(N)=S
not listed: [5] | [10]
inactive: all other assays above

CCN(C)N=O
inactive: [1] | [2] | [3] | [4] | [6] | [7]

ClP(Cl)(Cl)(Cl)Cl
inactive: [1] | [2] | [3] | [4] | [6] | [7]

Sc1ccccc1Cl
not listed: [8] | [9] | [10]
inactive: all other assays above

N#CCC#N
not listed: [4] | [10]
inactive: all other assays above

CCC(C)(NC(=O)c1cc(Cl)c(C)c(Cl)c1)C(=O)CCl (stereo unspecified)
active: [9] 19.4 µM | [3] 61.5 µM | [4] 61.5 µM
inactive: [1] | [2] | [7]

COC1=CC(=O)O[C@@H](CCc2ccccc2)C1
not listed: [7] | [10]
inactive: all other assays above

COP(=S)(OC)Oc1ccc([N+](=O)[O-])cc1Cl
active: [3] 48.6 µM
not listed: [9] | [10]
inactive: all other assays above

O=C1C(=O)c2cccc3cccc1c23
active: [2] 4.32 µM | [4] 43.2 µM
not listed: [5] | [10]
inactive: all other assays above

COc1c(C(C)(C)C)cc([N+](=O)[O-])c(C)c1[N+](=O)[O-]
not listed: [5] | [8] | [10]
inactive: all other assays above

CCOP(=O)(OCC)SCCSCC
not listed: [5] | [10]
inactive: all other assays above

CCOC(=O)COc1cc(-c2nn(C)c(OC(F)F)c2Cl)c(F)cc1Cl
not listed: [7] | [9] | [10]
inactive: all other assays above

[CH3][Sn]([CH3])([Cl])[Cl]
inactive: [3] | [4] | [6]
active: [1] 7.82 µM and 24.3 µM | [2] 2.43 µM

ClC=C(Cl)Cl
not listed: [5] | [9] | [10]
inactive: all other assays above

C=COC(C)=O
inactive: [1] | [2] | [3] | [4] | [6] | [8]

Cn1cc[n+](C)c1 (tested in a mixture with another compound)
not listed: [5] | [9] | [10]
inactive: all other assays above

CN1[C@@H]2CC[C@H]1CC(OC(=O)c1cc(Cl)cc(Cl)c1)C2 (stereo partly specified)
active: [4] 26.6 µM
not listed: [2] | [5]
inactive: all other assays above

COCCOCCO
active: [2] 27.3 µM
inactive: [1] | [3] | [6] | [7] | [8]
